Measurements: PubChem BioAssay (NCATS)
Records with an inconclusive call do not appear. Activity calls are given as the source filed them. Unless noted, the call rests on the fitted dose curve; in most records, active means well fitted curve in the direction sought with a large enough effect; inconclusive means small, poorly fitted or top-dose-only effect, or another doubt; inactive means no such curve, though single readings can be large; an effect the other way counts as inactive or inconclusive.

Tests used:
[1] = AP1 Signaling Pathway (AID 357; active means well fitted curve in either direction with a large enough effect, not every such curve was filed as active;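 further: ME-180 reporter cells stimulated with EGF at its EC50 level; on the % scale 0 is the no-effect control and ±100 the full control effect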); details: ME-180 AP-1-bla reporter, EGF-induced, beta-lactamase ratio, 5 h; at 7.69 µM (top of the series) unless noted
Method in brief: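 Beta-lactamase reporter under AP-1 response element, ME-180 background. Stimulus: EC50 EGF. Compound exposure 5 h, 37 °C. Detection: CCF4, 2.5 h RT, 460/530 nm. Values: AC50 from titration.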

[2] = molecular target: Cytochrome P450 1A2 (Homo sapiens) (UniProt P05177); assay: p450-cyp1a2 (AID 410; calls by dose curve; further: potency means the concentration at half of the fitted maximal effect;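 on activity change, negative = inhibition: -100% = full effect of reference inhibitor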)
Method in brief: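 Inhibition was calculated relative to 57 uM furafylline (full inhibition). The reaction used human CYP1A2 at 20nM with Luciferin-ME at its Km, 100uM, driven by an NADPH-regenerating system for 60 min at room temperature.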

[3] = NFAT Signaling Pathway (AID 444; active means well fitted curve in either direction with a large enough effect, not every such curve was filed as active;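 further: carbachol stimulus at about its EC50 of 1 µM final; on the % scale 0 is the no-effect control and ±100 the full control effect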); details: Jurkat NFAT-bla M1, carbachol, beta-lactamase ratio, 5 h; at 7.69 µM (top of the series) unless noted
Method in brief: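 Jurkat cells carrying an NFAT-driven β-lactamase reporter and co-transfected muscarinic M1 receptor were treated with compound plus carbachol (1 uM final, an EC50 level) for 5 h at 37 °C. CCF4 loading followed for 1 h at RT; 460/530 nm ratio gave %activity.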

[4] = Stat Signaling Pathway (AID 446; active means well fitted curve in either direction with a large enough effect, not every such curve was filed as active;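 further: ME-180 cervical cancer cells given 40 pM IL-6 alongside compound; SIE-controlled beta-lactamase reporter measured as 460/530 nm FRET emission ratio; on the % scale 0 is the no-effect control and ±100 the full control effect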); details: ME-180 (cervical carcinoma) SIE beta-lactamase reporter, IL-6 stimulated, 5 h; at 7.69 µM (top of the series) unless noted
Method in brief: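 IL-6/STAT signaling read in ME-180 cells via an SIE beta-lactamase reporter. Stimulus was 40 pM IL-6 (its AC50) for 5 hrs, so both activation and inhibition register.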

[5] = molecular target: Glucocorticoid receptor (Homo sapiens) (UniProt P04150); assay: GR-EFC Redistribution (AID 451; calls by dose curve; further: potency means the concentration at half of the fitted maximal effect); details: CHO-K1 GR-EFC translocation, beta-gal luminescence, 2 h
Method in brief: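 CHO-K1 cells stably expressing nuclear-localized β-gal enzyme acceptor and GR fused C-terminally to the enzyme donor fragment; ligand-driven nuclear translocation restores β-gal by complementation. Compounds titrated up to 46 uM final, 2 h at 37 °C; luminescence read.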

[6] = molecular target: Mitogen-activated protein kinase 10 (Mus musculus) (UniProt Q61831); assay: JNK3 AlphaScreen Assay (AID 530; active means well fitted curve in either direction with a large enough effect, not every such curve was filed as active;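 further: kinase came from lysate of stimulated human HepG2 cells; signal reports phosphorylation of biotinylated GST-cJun 1-79 at Ser73 with 10 µM ATP; on the % scale 0 is the no-effect control and ±100 the full control effect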)
Method in brief: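 JNK3 came from HepG2 lysates pre-activated with IL-1beta and TNF-alpha and phosphorylated biotinylated GST-cJun (1-79) at 10 uM ATP, pH 7.6, room temperature. Compounds were titrated. AlphaScreen signal used anti-phospho-cJun (Ser73) antibody.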

[7] = molecular target: 3',5'-cyclic-AMP phosphodiesterase 4B (Homo sapiens) (UniProt Q07343); assay: qHTS Assay for Inhibitors of PDE-IV (AID 607; active means well fitted activation curve with a large enough effect in the main read-out, with a control signal flat, not every such curve was filed as active; further: % of control where 0% means no effect)
Method in brief: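 Live HEK293 cells with a modified cyclic nucleotide-gated (CNG) channel report intracellular cAMP via membrane-potential dye fluorescence (ex 535/em 590 nm). Endogenous PDE-IV was targeted. Compounds were tested at up to 22.9 uM final; RO 20-1724 100 uM served as control.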

[8] = molecular target: Cytochrome P450 3A4 (Homo sapiens) (UniProt P08684); assay: qHTS Assay for Inhibitors and Substrates of Cytochrome P450 3A4 (AID 884); further: potency means the concentration at half of the fitted maximal effect; nearly all actives have a fitted effect of over 50% in size
Method in brief: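 20 nM human CYP3A4 with 25 uM Luciferin-PPXE (at KM) in 200 mM KPO4, preincubated 10 min with compound; NADPH regeneration started a 60 min RT reaction. Luciferin detected by luminescence, normalized to 57 uM ketoconazole as full inhibition.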

[9] = molecular target: Cytochrome P450 3A4 (Homo sapiens) (UniProt P08684); assay: qHTS Assay for Activators of Cytochrome P450 3A4 (AID 885); further: nearly all actives have a fitted effect of over 65% in size
Method in brief: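 Quantitative HTS format: compounds preincubated with 20nM human CYP3A4 and Luciferin-PPXE substrate at KM, reaction started by NADPH regeneration, stopped after 60 min, luciferase luminescence read 20 min later.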

[10] = qHTS Assay for Lipid Storage Modulators (AID 1519; calls by dose curve); details: Drosophila S3 cells, BODIPY lipid droplet/cell ratio, laser cytometry, cells loaded with oleic acid; for activity change, negative = inhibition: at 57.5 µM (top of the series)
Method in brief: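 Cells seeded at 5,000 per well were treated with compounds over a concentration series and loaded with oleic acid (400 uM, as added). Lipid droplet fluorescence (488 nm excitation, 500-530 nm channel) was read by laser-scanning cytometry and normalized to 20 uM Triacsin C.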

[11] = Primary qHTS for small molecule stabilizers of the endoplasmic reticulum resident proteome: Secreted ER Calcium Modulated Protein (SERCaMP) assay (AID 1508630); further: on the % scale 0 is the no-effect control and ±100 the full control effect
Method in brief: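 GLuc-SERCaMP-expressing SH-SY5Y cells, pretreated 16 h with compound, are challenged with thapsigargin to empty ER calcium stores; after 4 h, coelenterazine is added directly to the medium and luminescence is imaged.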

[12] = Primary qHTS for inhibitors of nuclear receptor binding SET domain protein 2 (NSD2) in an isogenic RCH-ACV NSD2 p.E1099K mutant (9B) (AID 1645876); further: nearly all actives have a fitted effect of over 70% in size; further: potency means the concentration at half of the fitted maximal effect
[13] = Primary qHTS for inhibitors of nuclear receptor binding SET domain protein 2 (NSD2) in an RCH-ACV wild type WT cells (2C) (AID 1645877); further: nearly all actives have a fitted effect of over 70% in size; further: potency means the concentration at half of the fitted maximal effect
[14] = molecular target: Glutathione peroxidase 1 (Homo sapiens) (UniProt P07203); assay: Primary qHTS Assay for Inhibitors of Recombinant Selenoprotein Glutathione Peroxidase 1 (GPX1) (AID 1845191); further: nearly all actives have a fitted effect of over 65% in size
Method in brief: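 Recombinant GPX1 (10 nM final) was preincubated with compound for 30 min at room temperature, then reacted with 1 mM GSH, 0.5 mM CHP, 0.5 mM NADPH and 100 nM glutathione reductase; NADPH fluorescence (340/450 nm) was read at 0 and 15 min.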

[15] = molecular target: Phospholipid hydroperoxide glutathione peroxidase GPX4 (Homo sapiens) (UniProt P36969); assay: Primary qHTS Assay for Inhibitors of Recombinant Selenoprotein Glutathione Peroxidase 4 (GPX4) (AID 1845192); details: outcome: dose series up to 50 µM unless noted; further: nearly all actives have a fitted effect of over 65% in size
Method in brief: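 GR-coupled readout: 100 nM GR, 1 mM GSH, 0.5 mM NADPH; NADPH fluorescence (ex 340/em 450 nm) read at t=0 and after 15 min RT. GPX4 200 nM, preincubated 30 min with compound; substrate 0.5 mM CHP.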

[16] = qHTS drug screen for cell cycle checkpoint inhibitors in PARPi-resistant BRCA-mutant ovarian cancer cell lines. (AID 1963452; calls by dose curve; further: potency means the concentration at half of the fitted maximal effect); details: PEO1/OlaR viability, CellTiter-Glo luminescence, 96 h; for Z-AUC: stronger effect = lower value
Method in brief: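 PEO1, PEO4 and PEO1/OlaR ovarian cancer cells, 600 per well, exposed 96 h at 37C to a dilution series. Viability read by CellTiter-Glo luminescence, normalized to DMSO and empty wells; activity summarized as Z-AUC.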

[17] = measured here: cell count channel max response
[18] = measured here: lipid channel max response
[19] = measured here: PEO1 parental Z-AUC

Sequence of Phospholipid hydroperoxide glutathione peroxidase GPX4 (Homo sapiens) (P36969 whole entry, looked up): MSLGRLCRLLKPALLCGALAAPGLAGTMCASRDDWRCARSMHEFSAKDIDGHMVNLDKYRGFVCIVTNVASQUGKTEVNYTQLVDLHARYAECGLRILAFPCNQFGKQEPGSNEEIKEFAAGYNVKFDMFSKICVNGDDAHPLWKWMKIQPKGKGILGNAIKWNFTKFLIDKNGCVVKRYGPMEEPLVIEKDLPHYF
Sequence of Cytochrome P450 3A4 (Homo sapiens) (P08684 whole entry, looked up): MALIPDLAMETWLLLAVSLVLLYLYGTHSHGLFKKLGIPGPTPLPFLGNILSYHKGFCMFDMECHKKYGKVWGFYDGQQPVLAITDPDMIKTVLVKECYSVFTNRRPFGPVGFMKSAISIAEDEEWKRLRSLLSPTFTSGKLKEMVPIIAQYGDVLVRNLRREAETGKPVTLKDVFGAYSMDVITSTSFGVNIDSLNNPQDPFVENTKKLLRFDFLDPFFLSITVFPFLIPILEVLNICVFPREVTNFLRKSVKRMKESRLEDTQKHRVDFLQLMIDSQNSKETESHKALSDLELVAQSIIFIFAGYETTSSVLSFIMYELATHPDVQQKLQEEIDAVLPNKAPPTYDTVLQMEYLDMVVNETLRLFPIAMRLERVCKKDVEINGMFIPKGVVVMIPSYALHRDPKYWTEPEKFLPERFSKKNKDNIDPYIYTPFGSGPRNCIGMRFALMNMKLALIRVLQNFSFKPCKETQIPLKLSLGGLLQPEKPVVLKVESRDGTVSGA
Sequence of 3',5'-cyclic-AMP phosphodiesterase 4B (Homo sapiens) (Q07343 whole entry, looked up): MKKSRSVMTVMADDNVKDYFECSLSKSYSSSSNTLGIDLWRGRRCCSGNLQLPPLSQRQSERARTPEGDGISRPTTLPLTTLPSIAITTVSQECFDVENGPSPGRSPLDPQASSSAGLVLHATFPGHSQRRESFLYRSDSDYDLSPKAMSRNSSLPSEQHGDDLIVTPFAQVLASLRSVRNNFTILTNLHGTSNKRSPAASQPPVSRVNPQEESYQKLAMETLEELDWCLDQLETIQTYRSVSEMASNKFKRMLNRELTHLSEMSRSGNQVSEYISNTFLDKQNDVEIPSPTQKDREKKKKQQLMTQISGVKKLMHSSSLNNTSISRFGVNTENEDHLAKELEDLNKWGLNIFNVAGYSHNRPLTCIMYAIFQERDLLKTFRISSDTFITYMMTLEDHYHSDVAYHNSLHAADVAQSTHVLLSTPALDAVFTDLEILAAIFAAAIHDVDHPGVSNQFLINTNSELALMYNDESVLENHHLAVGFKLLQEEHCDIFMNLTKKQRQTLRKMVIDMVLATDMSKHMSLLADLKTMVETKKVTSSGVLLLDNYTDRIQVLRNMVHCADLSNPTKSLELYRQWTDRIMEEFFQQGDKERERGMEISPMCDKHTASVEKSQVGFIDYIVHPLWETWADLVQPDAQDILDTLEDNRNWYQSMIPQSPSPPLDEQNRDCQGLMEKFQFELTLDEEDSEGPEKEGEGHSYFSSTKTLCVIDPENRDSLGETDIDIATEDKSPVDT
Sequence of Glutathione peroxidase 1 (Homo sapiens) (P07203 whole entry, looked up): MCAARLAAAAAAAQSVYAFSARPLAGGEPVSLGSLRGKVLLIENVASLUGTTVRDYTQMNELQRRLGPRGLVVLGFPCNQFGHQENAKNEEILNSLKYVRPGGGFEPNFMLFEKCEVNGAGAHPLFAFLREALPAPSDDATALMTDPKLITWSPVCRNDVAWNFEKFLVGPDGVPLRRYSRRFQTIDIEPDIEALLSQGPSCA
Sequence of Glucocorticoid receptor (Homo sapiens) (P04150 whole entry, looked up, the tested form may be a part): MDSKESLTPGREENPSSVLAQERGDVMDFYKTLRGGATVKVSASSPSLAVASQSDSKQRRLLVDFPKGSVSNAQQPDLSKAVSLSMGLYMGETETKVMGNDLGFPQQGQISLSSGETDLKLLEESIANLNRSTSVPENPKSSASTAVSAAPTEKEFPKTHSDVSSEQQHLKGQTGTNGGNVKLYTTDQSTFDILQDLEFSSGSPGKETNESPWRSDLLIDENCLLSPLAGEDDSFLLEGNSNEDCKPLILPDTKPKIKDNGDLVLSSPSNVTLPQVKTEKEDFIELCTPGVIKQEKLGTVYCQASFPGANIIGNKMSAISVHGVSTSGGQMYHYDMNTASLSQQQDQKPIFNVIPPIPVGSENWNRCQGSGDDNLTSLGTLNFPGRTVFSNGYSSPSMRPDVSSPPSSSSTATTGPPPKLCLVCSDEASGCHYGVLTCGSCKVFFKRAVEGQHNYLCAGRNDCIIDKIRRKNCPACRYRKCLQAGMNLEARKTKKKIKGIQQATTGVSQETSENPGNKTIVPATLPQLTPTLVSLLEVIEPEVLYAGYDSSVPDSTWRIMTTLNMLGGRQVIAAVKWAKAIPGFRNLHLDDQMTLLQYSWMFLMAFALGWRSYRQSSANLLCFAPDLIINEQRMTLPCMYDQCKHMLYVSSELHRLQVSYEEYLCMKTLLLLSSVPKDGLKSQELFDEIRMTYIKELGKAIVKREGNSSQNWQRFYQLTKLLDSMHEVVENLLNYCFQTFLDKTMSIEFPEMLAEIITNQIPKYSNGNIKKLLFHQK
Sequence of Cytochrome P450 1A2 (Homo sapiens) (P05177 whole entry, looked up): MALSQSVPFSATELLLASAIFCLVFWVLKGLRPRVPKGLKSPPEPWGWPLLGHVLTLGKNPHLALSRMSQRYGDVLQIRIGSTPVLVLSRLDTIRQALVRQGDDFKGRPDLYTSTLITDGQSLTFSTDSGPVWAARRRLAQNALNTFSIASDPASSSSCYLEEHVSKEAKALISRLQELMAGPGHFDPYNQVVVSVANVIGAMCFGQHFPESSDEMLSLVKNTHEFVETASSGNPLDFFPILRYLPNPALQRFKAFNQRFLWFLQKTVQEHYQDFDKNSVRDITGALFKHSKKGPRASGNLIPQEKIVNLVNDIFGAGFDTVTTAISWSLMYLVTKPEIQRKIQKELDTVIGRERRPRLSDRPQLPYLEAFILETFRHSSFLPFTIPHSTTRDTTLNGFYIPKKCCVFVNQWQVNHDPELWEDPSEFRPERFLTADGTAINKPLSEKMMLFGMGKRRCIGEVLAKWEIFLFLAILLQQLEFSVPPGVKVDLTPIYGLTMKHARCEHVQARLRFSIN

SMILES: Cc1noc(C)c1C(=O)N1CCC[C@@]2(CCN(c3ccccc3)C2)C1
- activity change, negative = inhibition [1]: -7.05% (inactive)
- Potency [2]: 25.1 µM (active)
- activity change, negative = inhibition [3]: -18.1% (inactive)
- activity, negative = inhibition [4]: 3.26% (inactive)
- Potency [5]: > 46 µM (inactive)
- outcome [6]: inactive
- Potency [7]: inactive
- Potency [8]: 5.01 µM (active)
- Potency [9]: inactive
- activity change, negative = inhibition [10]: -2.45% (inactive)
- max response [10, 17]: 13.4%
- max response [10, 18]: 14.8%
- Potency [11]: inactive

SMILES: COc1ccc(S(=O)(=O)N[C@@H](CNc2nc(C)nc(N3CCC(c4ccc5c(n4)NCCC5)CC3)c2C)C(=O)O)cc1
- Potency [12]: inactive
- Potency [13]: inactive
- Potency [14]: inactive
- Potency [15]: inactive
- Potency [16]: 0.0616 µM (active)
- Z-AUC [16, 19]: -1.54
- Z-AUC ([16]; measured here: PEO4 Z-AUC): -1.12

SMILES: CCC1CCCCN1C(=O)n1ncc(C(O)(c2ccccc2)c2ccccc2)n1 (configuration not stated)
- Potency [12]: 10.5 µM (active)
- Potency [14]: inactive
- Potency [15]: inactive
- Z-AUC [16]: 0.1 (inactive)
- Z-AUC [16, 19]: 0.47
- Z-AUC ([16]; measured here: PEO4 Z-AUC): 0.409

SMILES: COc1ccc(-c2oc3c(CC=C(C)C)c(OC4O[C@H](CO)[C@@H](O)[C@H](O)[C@H]4O)cc(O)c3c(=O)c2OC2O[C@@H](C)[C@H](O)[C@@H](O)[C@H]2O)cc1 (some centres not stated)
- Potency [12]: inactive
- Potency [13]: inactive
- Potency [14]: inactive
- Potency [15]: inactive
- Z-AUC [16]: 0.153 (inactive)
- Z-AUC [16, 19]: 0.0996
- Z-AUC ([16]; measured here: PEO4 Z-AUC): 0.222

SMILES: N=C1S/C(=C\c2ccc(-c3ccc4c(c3)C(=O)NC4=O)o2)C(=O)N1c1ccc(Br)cc1
- Potency [12]: inactive
- Potency [13]: inactive
- Potency [14]: inactive
- Z-AUC [16]: 0.761 (inactive)
- Z-AUC [16, 19]: 0.782
- Z-AUC ([16]; measured here: PEO4 Z-AUC): 0.462

SMILES: CN(CCOc1ccc(-c2ccc3c(c2)OCO3)cc1C(C)(C)C)CC(=O)O
- Potency [13]: 20.9 µM (active)
- Potency [14]: inactive
- Potency [15]: inactive
- Z-AUC [16]: 0.446 (inactive)
- Z-AUC [16, 19]: 1.02
- Z-AUC ([16]; measured here: PEO4 Z-AUC): 1.29

SMILES: Cc1ccc(NS(=O)(=O)c2cccc(C#N)c2)c2[nH]cc(C#N)c12
- Potency [12]: 0.372 µM (active)
- Potency [14]: inactive
- Potency [15]: inactive
- Z-AUC [16]: -0.908 (inactive)
- Z-AUC [16, 19]: -1.02
- Z-AUC ([16]; measured here: PEO4 Z-AUC): -1.95

SMILES: O=C1CC(c2c[nH]c3ccc(F)cc23)C(=O)N1 (configuration not stated)
- Potency [12]: inactive
- Potency [14]: inactive
- Potency [15]: inactive
- Z-AUC [16]: 0.488 (inactive)
- Z-AUC [16, 19]: 0.554
- Z-AUC ([16]; measured here: PEO4 Z-AUC): 0.655

SMILES: CC(=O)N1CCC2(CCCN(c3ccccc3)C2)CC1
- activity change, negative = inhibition [1]: -11.7% (inactive)
- Potency [2]: inactive
- activity change, negative = inhibition [3]: 9.86% (inactive)
- activity, negative = inhibition [4]: -0.0216% (inactive)
- Potency [5]: > 46 µM (inactive)
- outcome [6]: inactive
- Potency [7]: inactive
- Potency [9]: inactive
- activity change, negative = inhibition [10]: 1.01% (inactive)
- max response [10, 17]: 9.92%
- max response [10, 18]: 12.8%
- Potency [11]: inactive

SMILES: Nc1nccc(-c2c(-c3ccc(F)cc3)ncn2C2CCN(Cc3ccon3)CC2)n1
- Potency [12]: 7.42 µM (active)
- Potency [13]: 7.42 µM (active)
- Potency [14]: inactive
- Z-AUC [16]: 0.042 (inactive)
- Z-AUC [16, 19]: 0.6
- Z-AUC ([16]; measured here: PEO4 Z-AUC): 0.374

SMILES: O=C(c1cnccn1)N1CCC[C@@]2(CCN(c3ccncc3)C2)C1
- activity change, negative = inhibition [1]: -3.24% (inactive)
- Potency [2]: inactive
- activity change, negative = inhibition [3]: 1.53% (inactive)
- activity, negative = inhibition [4]: 5.94% (inactive)
- Potency [5]: > 46 µM (inactive)
- Potency [7]: inactive
- Potency [8]: 3.16 µM (active)
- Potency [9]: inactive
- activity change, negative = inhibition [10]: 3.16% (inactive)
- max response [10, 17]: 6.74%
- max response [10, 18]: 12.1%
- Potency [11]: inactive

SMILES: CN(C(=O)CNC(=O)/C=C/c1cccc(Cl)c1)C1CCS(=O)(=O)CC1
- Potency [14]: inactive
- Potency [15]: inactive
- Z-AUC [16]: -0.555 (inactive)
- Z-AUC [16, 19]: -0.958
- Z-AUC ([16]; measured here: PEO4 Z-AUC): -0.957
